Source: PubChem BioAssay
Calls of active or inactive are those of the source. No rule for the calls is given here.

experiment: Brca1-Bard1 BiLC signal decrease – luminescence, single concentration, counter-screen for Mdm2/MdmX interaction inhibitor project, confirmation (AID 504668); conditions: Brca1/Bard1 bimolecular luciferase complementation counterscreen, at 8 µM, hits give high values

SMILES	inhibition
O=C(CCCN1C(=O)/C(=C\c2ccccc2)SC1=S)Nc1ccccc1O	30.3% (active)
CCCSc1nnc(NC(=O)Nc2ccc(F)cc2)s1	28.5% (active)
O=C1c2cccc3c([N+](=O)[O-])ccc(c23)C(=O)N1c1nccs1	27% (active)
S=c1[nH]nc(-c2cc(-c3ccccc3)n[nH]2)n1/N=C/C(Br)=C/c1ccccc1	24.2% (active)
COc1ccc2cc1Oc1ccc(cc1)C[C@H]1c3c(cc4c(c3Oc3cc5c(cc3OC)CCN(C)[C@@H]5C2)OCO4)CCN1C	31.6% (active)
C/C(=N\NC(=O)c1cc(-c2cccs2)nc2ccccc12)c1ccccn1	28.3% (active)
CCCCNc1c(-c2ccc(OC)c(SC3CCCCC3)c2)nc2ccc(C)cn12	28.6% (active)
CSc1nc2nccc(/C=C\c3ccccc3)n2n1	23.7% (active)
CCCCCCCCn1c2c(c(=N)c3ccccc31)CCC2	27.2% (active)
O=C(CNc1ccc(F)cc1)N/N=C/c1c(O)ccc2ccccc12	27.9% (active)
CCCCCCCCCCC[N+](C)(C)CC/C=C1/c2ccccc2Sc2ccc(Cl)cc21	28.6% (active)
O=C(Nc1ccc(N2CCCCC2)cc1)c1ccccn1	27.9% (active)
Cc1ccc2[nH]c(C(=O)N/N=C/c3ccccc3O)c(C)c2c1	25.3% (active)
CCCNC(=O)c1ccc2c(=O)c(O)c(-c3cccc(Br)c3)[nH]c2c1	31.4% (active)
Cc1cccc(C(=O)NC(C(=O)Nc2nc(-c3ccccn3)cs2)C(C)C)c1 (centres undefined)	30.7% (active)
Cn1cc(C(=O)N/N=C/c2c(O)ccc3ccccc23)ccc1=O	27% (active)
Oc1c(C(c2ccc(Cl)cc2)N2CCCC2)cc(Cl)c2cccnc12 (centres undefined)	32.9% (active)
S=C(NNc1ccc2ccccc2c1)NC1CCCCC1	34.4% (active)
O=C1/C(=C/c2ccc(F)cc2)SC(=S)N1CCCC(=O)N1CCCCC1CCO (centres undefined)	23.7% (active)
C=CCc1cccc(/C=N/NC(=O)c2ccc3nc[nH]c3c2)c1O	26.2% (active)

SMILES	inhibition
N#Cc1ccc(NC(=O)Nc2ccc(Oc3ccc(NC(=O)Nc4ccc(C#N)cc4)cc3)cc2)cc1	35.1% (active)
Cc1oc(-c2ccccc2Cl)nc1CSCC(=O)N1CCCC1	25.7% (active)
O=C(CCCN1C(=O)/C(=C\c2ccco2)SC1=S)Nc1cccc2ccccc12	28.5% (active)
Cc1ccc(O)c(/C=N/NC(=O)Cc2ccc(Cl)cc2)c1	33.6% (active)
O=C(C[C@H]1C[C@H](C(=O)N2CCCCC2)[C@@]2(CCc3ccccc3)c3[nH]c4ccc(Cl)cc4c3CCN2C1=O)NCc1cccc(C(F)(F)F)c1	34% (active)
CN1CCN(Cc2cc(COCc3ccccc3)c3cccnc3c2O)CC1	29.5% (active)
CCN1CCN(c2ccc(Nc3ccnc4ccccc34)cc2)CC1	29.8% (active)
CC1=NN(c2ccccc2)C(=O)/C1=C\C=C\c1ccccc1	28.9% (active)
COc1cccc(/C=C2\SC(=S)N(CCC(=O)NCCc3ccc(O)cc3)C2=O)c1	35.4% (active)
CCc1ccc2[nH]c3nc(N/N=C/c4ccc(O)cc4O)nnc3c2c1	29.3% (active)
O=C(Nc1ccc(OC(F)(F)F)cc1)Nc1cccc([N+](=O)[O-])c1	35.8% (active)
CN1CCN(C(c2ccc(C(F)(F)F)cc2)c2ccc3cccnc3c2O)CC1 (centres undefined)	27.9% (active)
COc1ccc(OC)c2[nH]c(C(=O)N/N=C/c3ccccc3O)cc12	32.5% (active)
O=Cc1[nH]c2ccccc2c1N(C(=O)CCl)c1ccc([N+](=O)[O-])cc1	25.5% (active)
CCC(=O)Nc1cccc(C(=O)/C=C/c2ccccc2)c1	34.4% (active)
CCS(=O)(=O)c1nnnn1-c1ccccc1S(C)(=O)=O	34.3% (active)
CC(=O)c1c(C)[nH]c(C(=O)N2CCN(c3cc(Cl)ccc3C)CC2)c1C	34% (active)
Cc1cc(C2CCCCC2)n(O)c(=O)c1	32.2% (active)
CN(C)CCNC(=O)/C(=C/c1ccc(-c2ccc(Cl)cc2Cl)o1)NC(=O)c1ccccc1	26.3% (active)
